A number with no mark means an inactive call. Results filed as inconclusive are left out. Where a call stands in place of a potency, no number is given. Calls of active or inactive are those of the source. Unless noted, the call rests on the fitted dose curve; in most records, active means well fitted curve in the direction sought with a large enough effect in the repeat runs; inconclusive means weak or mixed curves; inactive means no such curve, though single readings can be large; an effect the other way counts as inactive or inconclusive.
Experiments:
[1] = target: Thyrotropin receptor (Homo sapiens) (UniProt P16473); experiment: qHTS assay to identify small molecule agonists of the thyroid stimulating hormone receptor (TSHR) signaling pathway (AID 1224843; calls by dose curve; further: nearly all actives have a fitted effect of over 45% in size)
Sequence of Thyrotropin receptor (Homo sapiens) (P16473 whole entry, looked up): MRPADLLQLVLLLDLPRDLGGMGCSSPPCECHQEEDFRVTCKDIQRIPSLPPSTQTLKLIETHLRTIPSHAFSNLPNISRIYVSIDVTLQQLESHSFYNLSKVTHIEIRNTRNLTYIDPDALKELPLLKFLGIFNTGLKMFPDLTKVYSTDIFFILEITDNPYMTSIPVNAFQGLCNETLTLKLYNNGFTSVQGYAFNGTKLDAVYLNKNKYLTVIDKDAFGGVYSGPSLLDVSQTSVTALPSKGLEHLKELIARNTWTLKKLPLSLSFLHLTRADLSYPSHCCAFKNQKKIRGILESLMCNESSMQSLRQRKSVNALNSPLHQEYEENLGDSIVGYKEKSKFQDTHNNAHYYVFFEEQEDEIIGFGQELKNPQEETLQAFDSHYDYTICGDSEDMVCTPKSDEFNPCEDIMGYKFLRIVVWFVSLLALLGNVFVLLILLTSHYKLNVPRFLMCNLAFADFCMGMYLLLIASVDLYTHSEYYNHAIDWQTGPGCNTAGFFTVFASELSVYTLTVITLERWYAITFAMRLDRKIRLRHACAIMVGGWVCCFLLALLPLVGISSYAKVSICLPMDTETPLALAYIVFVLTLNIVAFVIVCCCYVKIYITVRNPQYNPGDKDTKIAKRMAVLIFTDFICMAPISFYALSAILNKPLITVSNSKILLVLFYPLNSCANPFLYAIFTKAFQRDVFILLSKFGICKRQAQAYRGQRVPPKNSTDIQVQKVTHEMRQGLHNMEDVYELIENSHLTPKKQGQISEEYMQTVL
How it was run: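 Using 15 concentrations per compound in triplicate, cAMP production was monitored in TSHR-HEK293 cells after 30 min compound incubation at RT; HTRF reagents followed, with fluorescence intensity recorded after 1 h.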

[2] = qHTS assay to identify small molecule agonists of the hypoxia (HIF-1) signaling pathway - cell viability counter screen (AID 1224844; calls by dose curve; further: nearly all actives have a fitted effect of over 50% in size)
How it was run: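 Cytotoxicity was measured in parallel with the HRE-driven beta-lactamase readout: after 17 hrs of compound exposure at 37C, HRE-bla ME-180 cells received CellTiter-Glo and luminescence was recorded 30 min later.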

[3] = qHTS assay to identify small molecule agonists of H2AX (AID 1224845; active means well fitted activation curve with a large enough effect in the signal ratio in the repeat runs, not every such curve was filed as active; the % refers to the signal ratio)
How it was run: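 Wild-type CHO-K1 cells plated overnight, then exposed 3 hr at 37C to compounds at 15 concentrations (0.76% DMSO). Lysed, then HTRF anti-pH2AX(S139)-cryptate/anti-H2AX-d2 detection after 24 hr at room temperature; emissions 665 and 620 nm.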

[4] = qHTS assay to identify small molecule agonists of the hypoxia (HIF-1) signaling pathway (AID 1224846; active means well fitted activation curve with a large enough effect in the signal ratio in the repeat runs, not every such curve was filed as active; the % refers to the signal ratio)
How it was run: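 Compounds from the Tox21 10K library, dissolved in DMSO, are tested for induction of a hypoxia response element–controlled beta-lactamase reporter in ME-180 cells. Exposure lasts 17 hrs at 37C after a 5 hr settling period, followed by CCF4-AM FRET substrate.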

[5] = qHTS assay to identify small molecule agonists of H2AX - cell viability counter screen (AID 1224847; calls by dose curve; further: top concentration of the series differs between compounds; nearly all actives have a fitted effect of over 30% in size)
How it was run: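 Counter-screen for viability: CellTiter-Glo ATP luminescence read after 3 h compound treatment (15-point titration, 0.76% DMSO final) of CHO-K1 cells at 37C, with 30 min room-temperature reagent incubation.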

[6] = qHTS assay to identify small molecule antagonists of the estrogen related receptor (ERR) signaling pathway from Tox21 library (AID 1224848); further: nearly all actives have a fitted effect of over 50% in size; further: potency means the concentration at half of the fitted maximal effect
How it was run: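 Tox21 10K compounds in DMSO tested for ERR pathway antagonism in NTP's ERR cell line; 18 h, 37 C exposure; ONE-Glo luminescence.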

[7] = qHTS assay to identify small molecule agonists of the estrogen related receptor (ERR) signaling pathway from Tox21 library (AID 1224849; calls by dose curve; further: nearly all actives have a fitted effect of over 15% in size); settings: ERR reporter cell line, ONE-Glo luciferase, 18 h; at 92.4 µM (top of the series) unless noted
How it was run: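 Cells carrying the ERR reporter were plated and allowed to settle for 6 h, exposed to library compounds for 18 h at 37 C, then lysed with ONE-Glo and luminescence measured.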

[8] = qHTS RealTime-Glo MT Cell Viability Assay in HepG2 cells - 24 hour (AID 1224867); further: nearly all actives have a fitted effect of over 50% in size
How it was run: (§1)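 HepG2 cells were seeded at 600 cells/well together with NanoLuc luciferase and a cell-permeant prosubstrate, preincubated 5 h at 37 C/5% CO2, then pin-dosed with compounds in DMSO. Nonlytic luminescence from viable cells was read at each time point.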

[9] = qHTS RealTime-Glo MT Cell Viability Assay in HEK293 cells - 32 hour (AID 1224868); further: top concentration of the series differs between compounds; nearly all actives have a fitted effect of over 50% in size
How it was run: (§2)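 HEK293 cells were seeded at 600 cells/well together with NanoLuc luciferase and cell-permeant prosubstrate, preincubated 5 h at 37 C/5% CO2, then given compound in DMSO by pintool. Luminescence from viable-cell prosubstrate reduction was read repeatedly over 40 h.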

[10] = A CellTox Green Cytotoxicity Assay to monitor cytotoxicity in HEK293 cells - 0 hour (AID 1224869); further: nearly all actives have a fitted effect of over 50% in size
How it was run: (§3)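 Cells (HEK293, 600/well) and dye reagent are dispensed together. After 5 h at 37 C, 23 nL compound is pinned in. Plates stay at 37 C for 40 h with fluorescence read at 0h, 8h, 16h, 24h, 32h and 40h.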

[11] = qHTS RealTime-Glo MT Cell Viability Assay in HepG2 cells - 40 hour (AID 1224870); further: nearly all actives have a fitted effect of over 50% in size
How it was run: (§4)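 HepG2 cells mixed with RealTime-Glo MT reagents (NanoLuc plus cell-permeant prosubstrate) were seeded at 600 cells/well, incubated 5 h at 37 C/5% CO2, then pinned with compounds in DMSO; nonlytic luminescence tracked viability during 40 h treatment.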

[12] = A CellTox Green Cytotoxicity Assay to monitor cytotoxicity in HEK293 cells - 40 hour (AID 1224871); further: nearly all actives have a fitted effect of over 45% in size
How it was run: as §3

[13] = qHTS RealTime-Glo MT Cell Viability Assay in HEK293 cells - 16 hour (AID 1224872)
How it was run: as §2

[14] = qHTS RealTime-Glo MT Cell Viability Assay in HepG2 cells - 8 hour (AID 1224873); further: nearly all actives have a fitted effect of over 55% in size
How it was run: as §4

[15] = qHTS RealTime-Glo MT Cell Viability Assay in HEK293 cells - 40 hour (AID 1224874); settings: RealTime-Glo luminescence; max response: stronger effect = lower value; further: nearly all actives have a fitted effect of over 50% in size
How it was run: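 Real-time viability in HEK293: signal arises when living cells convert a prosubstrate for NanoLuc in the medium, so luminescence tracks viable cell number. Compound (23 nL, DMSO) added 5 h post-seeding; kinetic reads at 0–40 h, 37 C.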

[16] = A CellTox Green Cytotoxicity Assay to monitor cytotoxicity in HEK293 cells - 24 hour (AID 1224875); further: nearly all actives have a fitted effect of over 45% in size
How it was run: as §3

[17] = qHTS RealTime-Glo MT Cell Viability Assay in HepG2 cells - 32 hour (AID 1224877); further: nearly all actives have a fitted effect of over 55% in size
How it was run: as §1

[18] = A CellTox Green Cytotoxicity Assay to monitor cytotoxicity in HepG2 cells - 24 hour (AID 1224878); further: nearly all actives have a fitted effect of over 45% in size
How it was run: (§5)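 Cells and non-lytic dye reagent are dispensed together (600 HepG2 cells/well) and incubated 5 h before DMSO compound transfer. Kinetic fluorescence is then recorded in the same wells during 40 h at 37 C.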

[19] = A CellTox Green Cytotoxicity Assay to monitor cytotoxicity in HepG2 cells - 40 hour (AID 1224879); further: nearly all actives have a fitted effect of over 40% in size
How it was run: as §5

[20] = A CellTox Green Cytotoxicity Assay to monitor cytotoxicity in HepG2 cells - 16 hour (AID 1224876); further: nearly all actives have a fitted effect of over 45% in size
How it was run: as §5

SMILES	Potency [1]	outcome [2]	outcome [3]	outcome [4]	Potency [5]	Potency [6]	activity change, positive = activation [7]	outcome [8]	Potency [9]	outcome [10]	outcome [11]	Potency [12]	Potency [13]	outcome [14]	max response [15] [%]	outcome [16]	outcome [17]	outcome [18]	Potency [19]	outcome [20]
CC(=C(CCOC(=O)C(C)C)SSC(CCOC(=O)C(C)C)=C(C)N(C=O)Cc1cnc(C)nc1N)N(C=O)Cc1cnc(C)nc1N	inactive	inactive	inactive	inactive	inactive	inactive	0.537% [at 42.5 µM]	inactive	inactive	inactive	inactive	inactive	inactive	inactive	3.74	inactive	–	–	–	–
CCO[Si](CCCS)(OCC)OCC	inactive	inactive	inactive	inactive	inactive	inactive	5.01%	inactive	inactive	inactive	inactive	inactive	–	inactive	16.1	inactive	inactive	inactive	inactive	–
CCCCCCCCCCl	inactive	inactive	inactive	inactive	inactive	inactive	2.84%	inactive	inactive	inactive	inactive	inactive	inactive	inactive	-0.474	inactive	–	–	inactive	inactive
OCCCCC(O)CO (stereo not drawn)	inactive	inactive	inactive	inactive	inactive	inactive	-0.533%	inactive	inactive	inactive	inactive	inactive	inactive	inactive	5.78	inactive	inactive	inactive	inactive	inactive
COc1cc(N)ccc1C	inactive	inactive	inactive	inactive	inactive	27 µM (active)	-31.2%	inactive	inactive	inactive	inactive	inactive	–	inactive	8.05	inactive	inactive	–	inactive	inactive
CC(C)(C)c1n[nH]c(=S)n(N)c1=O	inactive	inactive	inactive	inactive	inactive	inactive	-1.28%	inactive	inactive	inactive	inactive	inactive	inactive	inactive	2.54	inactive	–	–	inactive	inactive
O=C(OCc1ccccc1)C(=O)OCc1ccccc1	inactive	inactive	inactive	inactive	inactive	inactive	0.466%	inactive	inactive	inactive	inactive	inactive	inactive	inactive	1.62	inactive	inactive	inactive	inactive	inactive
O=C(NCCN1CCOCC1)c1ccc(Cl)cc1	inactive	inactive	inactive	inactive	inactive	inactive	9.75% [at 42.5 µM]	inactive	inactive	inactive	inactive	inactive	–	inactive	5.6	inactive	inactive	inactive	inactive	inactive
CCn1ccc(NS(=O)(=O)c2ccc(N)cc2)nc1=O	inactive	inactive	inactive	inactive	inactive	inactive	3.61% [at 42.5 µM]	inactive	inactive	inactive	–	inactive	inactive	inactive	5.4	inactive	inactive	inactive	inactive	inactive
COc1cc(C(=S)N2CCOCC2)cc(OC)c1OC	inactive	inactive	inactive	inactive	inactive	inactive	-0.791% [at 42.5 µM]	inactive	inactive	inactive	inactive	inactive	inactive	inactive	4.79	inactive	–	inactive	inactive	inactive
CC(C)CC(C)CC(C)CC(C)COC(=O)c1ccccc1C(=O)OCC(C)CC(C)CC(C)CC(C)C (stereo not drawn)	inactive	inactive	inactive	inactive	inactive	inactive	-6.15%	inactive	inactive	inactive	inactive	inactive	inactive	inactive	4.21	inactive	inactive	inactive	inactive	inactive
CC(=O)NCc1c(I)c(NC(C)=O)c(I)c(C(=O)O)c1I	inactive	inactive	inactive	inactive	inactive	inactive	6.18% [at 42.5 µM]	inactive	inactive	inactive	inactive	inactive	inactive	inactive	3.65	inactive	inactive	–	–	–
O=S(=O)(O)CCN1CCN(CCO)CC1	inactive	inactive	inactive	inactive	inactive	inactive	9.7%	inactive	–	inactive	inactive	inactive	inactive	inactive	-3.48	inactive	–	inactive	–	–
